In PubChem BioAssay:
For part of these data: Results with a measured potency or affinity are listed apart. The source made the active and inactive calls.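 The calls were made as follows, unless noted: active = earlier screen potentiator hit that boosts the TRPC4 ion channel at some dose, with a dose response; inactive = no potentiation, no dose response, or not a prior hit.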

What was measured:
[1] = test system: TRPC4 beta (transient receptor potential cation channel C4), mouse; test: TRPC4 cation channel opening, retest – cell-based, Fluo4 calcium, HEK293 TRPC4beta/mu-opioid, duplicates, 10 µM, confirmation (AID 2426;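 active = fluorescence ratio normalized to control raised more than 50% in primary screen plus both repeat runs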); conditions: Fluo4 calcium fluorescence, at 10 µM; hits give high values
[2] = test system: transient receptor potential cation channel C4 beta (TRPC4), mouse; test: TRPC4 cation channel opening, second retest – cell-based, second round, Fluo4, HEK293 TRPC4beta/mu-opioid, 1 µM, confirmation (AID 2461;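 active = primary screen active and over 50% activation in each of two duplicate runs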); conditions: Fluo4 calcium fluorescence, at 1 µM; hits give high values
[3] = test system: TRPC4 (transient receptor potential cation channel C4 beta), mouse; test: potentiation of DAMGO EC20 TRPC4 response – cell-based, second round, Fluo-4, HEK293 TRPC4beta/mu-opioid, 1 µM, confirmation (AID 2554;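 active = primary screen hit whose fluorescence ratio, in both repeats, exceeds the weak agonist control mean by 3 SD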); conditions: DAMGO EC20, Fluo-4 calcium flux, at 1 µM; hits give high values
[4] = test system: TRPC4 beta (transient receptor potential cation channel C4), mouse; test: potentiation of DAMGO EC20 TRPC4 response – cell-based, Fluo-4, HEK293 TRPC4beta/mu-opioid, confirmation (AID 2555;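 active = primary screen hit whose calcium fluorescence ratio, in both repeats, exceeds the weak agonist control mean by 3 SD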); conditions: DAMGO EC20, Fluo-4 calcium flux, at 10 µM; hits give high values
[5] = biological target: Short transient receptor potential channel 4 (Mus musculus) (UniProt Q9QUQ5); test: blockers of DAMGO-evoked TRPC4 calcium flux – cell-based, Fluo4, HEK293 TRPC4beta/mu-opioid, confirmation (AID 2636;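 active = calcium signal cut by more than 3 SD below the full-agonist control yet still positive, in both repeats and the earlier primary screen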); conditions: at 10 µM; hits give high values
[6] = biological target: Short transient receptor potential channel 4 (Mus musculus) (UniProt Q9QUQ5); test: blockers of DAMGO-evoked TRPC4 calcium flux – cell-based, second round, Fluo4, HEK293 TRPC4beta/mu-opioid, 1 µM, confirmation (AID 2637;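 active = calcium signal ratio cut to more than 3 SD under the fully stimulated control mean yet still positive, in both repeats and the primary screen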); conditions: at 1 µM; hits give high values
[7] = biological target: Short transient receptor potential channel 4 (Mus musculus) (UniProt Q9QUQ5); test: calcium entry via TRPC4 opening agents – cell-based, HEK293 TRPC4/mu-opioid, Fluo-4 calcium, dose response (AID 434937;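 active = primary screen activator hit with a dose response curve and TRPC4 channel activation at any tested dose; inactive = no activation, no dose response, or not a primary hit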)
[8] = biological target: Short transient receptor potential channel 4 (Mus musculus) (UniProt Q9QUQ5); test: potentiation of DAMGO-evoked TRPC4 calcium signal – cell-based, HEK293 TRPC4/mu-opioid, Fluo-4 calcium, EC20 DAMGO, dose response (AID 434941);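 also: calcium entry triggered by an EC20 dose of DAMGO at the co-expressed mu-opioid receptor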
[9] = biological target: Short transient receptor potential channel 4 (Mus musculus) (UniProt Q9QUQ5); test: block of DAMGO-driven TRPC4 calcium entry – cell-based, HEK293 TRPC4/mu-opioid, Fluo-4 calcium, dose response (AID 434942;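 active = primary screen inhibitor hit that blocks the TRPC4 channel at some tested dose, yielding a dose curve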)
[10] = biological target: Short transient receptor potential channel 6 (Mus musculus) (UniProt Q61143); test: TRPC6 blockade by TRPC4 inhibitor hits – cell-based, HEK293, membrane potential dye, duplicate, selectivity assay for TRPC4 inhibitor project, confirmation (AID 434948;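 active = active in primary screen and both duplicates, each dropping signal beyond three positive-control SD with fluorescence still positive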); conditions: HEK293 TRPC6, membrane potential dye fluorescence, at 10 µM, stimulated with maximal-effect acetylcholine; hits give high values
[11] = biological target: Short transient receptor potential channel 6 (Mus musculus) (UniProt Q61143); test: TRPC6 opening by TRPC4 activator hits – cell-based, HEK293, membrane potential dye, duplicate, selectivity assay for TRPC4 activator project, confirmation (AID 434950;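 active = membrane potential signal rise above negative control mean plus 3 SD in both duplicates, also active in the earlier TRPC4 screen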); conditions: HEK293 TRPC6, membrane potential fluorescence, at 10 µM; activation: hits give high values; outcome: activation
[12] = biological target: Short transient receptor potential channel 6 (Mus musculus) (UniProt Q61143); test: positive modulators of mouse TRPC6 channel – HEK293 cells, membrane potential dye, duplicate, selectivity assay for TRPC4 potentiator project, confirmation (AID 434952;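 active = compound raising the membrane signal above positive-control mean plus 3 SD in both repeats, and a primary screen hit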); conditions: HEK293 TRPC6, membrane potential dye fluorescence, at 10 µM, maximal acetylcholine added after compound; hits give high values
[13] = biological target: Short transient receptor potential channel 4 (Mus musculus) (UniProt Q9QUQ5); test: calcium flux activators in TRPC4/5HT1a cells, counter-screen for TRPC4 activator project, cell-based, second counter screen, HEK293 TRPC4/5HT1a, Fluo-4 (AID 434977;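 active = calcium signal rise above buffer-control mean plus 5 SD in both duplicates, and also a hit in the primary screen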); conditions: Fluo-4 calcium flux, at 10 µM; hits give high values
[14] = serotonin-gated TRPC4 signal block – cell-based, second counter screen, HEK293 TRPC4/5HT1a, Fluo-4, counter-screen for TRPC4 inhibitor project, confirmation (AID 434978;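 active = primary screen active whose calcium signal fell more than 3 SD beyond the full-serotonin control mean in both duplicate plates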;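 as to outcome: serotonin given first at submaximal then at maximal dose after compound preincubation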); conditions: Fluo-4 calcium flux, at 10 µM, serotonin added to trigger calcium flux; hits give high values
[15] = test system: TRPC4 (mouse), co-expressed with 5HT1a in HEK293; test: enhancement of serotonin-evoked TRPC4 response – cell-based, second counter screen, HEK293 TRPC4/5HT1a, Fluo-4, counter-screen for TRPC4 potentiator project, confirmation (AID 434979;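 active = signal rise over 3 SD above mean of control wells given weak agonist, in both repeats and first screen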); conditions: Fluo-4 calcium flux, at 10 µM, serotonin added at its EC20 dose; hits give high values
[16] = nonspecific calcium rise without TRPC4 – cell-based, HEK293 mu-opioid receptor line, counter-screen for TRPC4 activator project, confirmation (AID 449723;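 active = hit in primary screen, with calcium signal over 5 SD above buffer well mean in both duplicates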;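 also: counter screen cells carry the mu-opioid receptor alone and lack TRPC4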); conditions: HEK293 mu-opioid cells, Fluo-4 calcium fluorescence, at 10 µM; hits give high values
[17] = nonspecific potentiation of DAMGO calcium response – cell-based, HEK293 mu-opioid receptor line, counter-screen for TRPC4 allosteric potentiator project, confirmation (AID 449724;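 active = calcium signal rise more than 3 SD above the low-dose agonist control mean, in both duplicate plates and the primary screen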); conditions: HEK293 mu-opioid receptor cells, Fluo-4 calcium flux, at 10 µM, compound added before EC20 DAMGO stimulus; hits give high values

Sequence of Short transient receptor potential channel 6 (Mus musculus) (Q61143 whole entry, looked up): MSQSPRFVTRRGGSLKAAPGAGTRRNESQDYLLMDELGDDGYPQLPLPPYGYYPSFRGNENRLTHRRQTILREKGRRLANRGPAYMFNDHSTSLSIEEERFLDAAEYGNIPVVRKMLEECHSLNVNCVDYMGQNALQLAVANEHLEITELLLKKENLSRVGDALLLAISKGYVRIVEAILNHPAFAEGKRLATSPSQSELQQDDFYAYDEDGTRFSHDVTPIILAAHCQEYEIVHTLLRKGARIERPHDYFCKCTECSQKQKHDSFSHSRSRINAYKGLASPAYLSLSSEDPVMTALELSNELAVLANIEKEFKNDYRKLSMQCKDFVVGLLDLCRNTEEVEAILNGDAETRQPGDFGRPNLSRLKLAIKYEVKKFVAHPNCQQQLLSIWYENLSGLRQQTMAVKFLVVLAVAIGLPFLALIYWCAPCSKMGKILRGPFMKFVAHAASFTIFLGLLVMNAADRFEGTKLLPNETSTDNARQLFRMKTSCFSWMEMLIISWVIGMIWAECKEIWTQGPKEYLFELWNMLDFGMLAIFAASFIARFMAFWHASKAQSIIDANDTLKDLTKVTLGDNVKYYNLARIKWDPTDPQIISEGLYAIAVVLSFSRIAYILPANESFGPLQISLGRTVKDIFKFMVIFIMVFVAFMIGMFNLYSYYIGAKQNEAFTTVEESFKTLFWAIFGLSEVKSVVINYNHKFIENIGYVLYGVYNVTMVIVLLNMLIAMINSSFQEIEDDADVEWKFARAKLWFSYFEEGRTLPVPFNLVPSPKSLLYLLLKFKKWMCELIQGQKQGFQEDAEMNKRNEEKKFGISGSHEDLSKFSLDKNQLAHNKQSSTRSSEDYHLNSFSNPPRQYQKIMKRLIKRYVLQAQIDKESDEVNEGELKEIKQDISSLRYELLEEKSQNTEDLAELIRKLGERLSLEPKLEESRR
Sequence of Short transient receptor potential channel 4 (Mus musculus) (Q9QUQ5 whole entry, looked up): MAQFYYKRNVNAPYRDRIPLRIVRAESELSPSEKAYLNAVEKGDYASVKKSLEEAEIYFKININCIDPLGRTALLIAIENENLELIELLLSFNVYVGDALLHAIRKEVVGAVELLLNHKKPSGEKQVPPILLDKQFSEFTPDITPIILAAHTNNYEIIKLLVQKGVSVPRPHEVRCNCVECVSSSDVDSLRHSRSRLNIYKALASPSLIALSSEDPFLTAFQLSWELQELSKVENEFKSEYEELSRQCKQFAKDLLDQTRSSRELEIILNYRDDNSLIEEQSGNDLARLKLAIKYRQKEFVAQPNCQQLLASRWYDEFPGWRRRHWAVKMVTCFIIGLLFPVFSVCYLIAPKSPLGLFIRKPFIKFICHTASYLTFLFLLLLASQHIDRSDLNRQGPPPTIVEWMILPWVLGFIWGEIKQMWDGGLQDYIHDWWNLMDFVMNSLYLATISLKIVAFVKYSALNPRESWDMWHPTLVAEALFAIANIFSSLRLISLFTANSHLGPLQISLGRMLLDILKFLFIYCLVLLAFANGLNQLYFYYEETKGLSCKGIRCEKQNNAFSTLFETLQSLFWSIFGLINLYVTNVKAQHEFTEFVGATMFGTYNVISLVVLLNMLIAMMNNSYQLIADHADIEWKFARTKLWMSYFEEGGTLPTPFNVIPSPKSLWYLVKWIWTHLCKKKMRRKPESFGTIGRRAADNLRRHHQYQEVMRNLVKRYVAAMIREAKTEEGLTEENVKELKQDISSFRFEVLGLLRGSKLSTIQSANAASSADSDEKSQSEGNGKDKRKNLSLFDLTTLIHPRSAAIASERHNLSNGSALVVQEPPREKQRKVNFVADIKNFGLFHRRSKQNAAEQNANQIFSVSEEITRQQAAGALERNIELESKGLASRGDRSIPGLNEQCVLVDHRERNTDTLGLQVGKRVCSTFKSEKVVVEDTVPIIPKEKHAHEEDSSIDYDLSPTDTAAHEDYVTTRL

CCC(=O)c1cc2c(C)cc(=O)oc2c(C)c1OC(=O)C(C)C
inactive: outcome [1] | outcome [2] | outcome [3] | outcome [4] | outcome [6] | outcome [7] | outcome [8] | outcome [9] | outcome [10] | outcome [11] | outcome [12] | outcome [13] | outcome [15] | outcome [16] | outcome [17]
active: inhibition [5] 85% | inhibition [14] 12.2%

CC[n+]1c(/C=C/Nc2ccccc2)sc2ccccc21
inactive: outcome [1] | outcome [2] | outcome [3] | outcome [4] | outcome [5] | outcome [6] | outcome [7] | outcome [8] | outcome [9] | outcome [10] | outcome [11] | outcome [12] | outcome [13] | outcome [14] | outcome [15] | outcome [16] | outcome [17]

CC(C)Oc1ccccc1C1CC(=O)Nc2cc3c(cc21)OCCO3 (stereo not given)
active: potentiation [4] 44% | potentiation [15] 96.2%
inactive: outcome [1] | outcome [2] | outcome [3] | outcome [5] | outcome [6] | outcome [7] | outcome [8] | outcome [9] | outcome [10] | outcome [11] | outcome [12] | outcome [13] | outcome [14] | outcome [16] | outcome [17]

Cc1oc(-c2cccc(F)c2)nc1CN(Cc1ccccc1)C[C@@H]1CCC(=O)N1
inactive: outcome [1] | outcome [2] | outcome [3] | outcome [4] | outcome [5] | outcome [6] | outcome [7] | outcome [8] | outcome [9] | outcome [10] | outcome [11] | outcome [12] | outcome [13] | outcome [14] | outcome [15] | outcome [16] | outcome [17]

CCCCc1nnc(NC(=O)C2CCN(c3ncnc4sc(C)c(C)c34)CC2)s1
inactive: outcome [1] | outcome [2] | outcome [3] | outcome [4] | outcome [5] | outcome [6] | outcome [7] | outcome [8] | outcome [9] | outcome [10] | outcome [11] | outcome [12] | outcome [13] | outcome [14] | outcome [15] | outcome [16] | outcome [17]

CC(C)c1nc(N2CCOCC2)c(C#N)c2c1CCCC2
inactive: outcome [1] | outcome [2] | outcome [3] | outcome [4] | outcome [5] | outcome [6] | outcome [7] | outcome [8] | outcome [9] | outcome [10] | outcome [11] | outcome [12] | outcome [13] | outcome [14] | outcome [15] | outcome [16] | outcome [17]

CCN1CCN(c2ccc(S(=O)(=O)N3CCCCC3)cc2NC(=O)c2cccc(F)c2)CC1
inactive: outcome [1] | outcome [2] | outcome [3] | outcome [4] | outcome [5] | outcome [6] | outcome [7] | outcome [8] | outcome [9] | outcome [10] | outcome [11] | outcome [12] | outcome [13] | outcome [14] | outcome [16] | outcome [17]
active: potentiation [15] 18.4%

Cc1ccc(C)c2[nH]c(=O)c(C(c3nnnn3C3CCCC3)N3CCOCC3)cc12 (stereo not given)
inactive: outcome [1] | outcome [2] | outcome [3] | outcome [4] | outcome [5] | outcome [6] | outcome [7] | outcome [8] | outcome [9] | outcome [10] | outcome [11] | outcome [12] | outcome [13] | outcome [14] | outcome [15] | outcome [16] | outcome [17]

CCOC(=O)c1ccc(NC(=S)N2CCSC2c2ccc(Cl)cc2)cc1 (stereo not given)
inactive: outcome [1] | outcome [2] | outcome [3] | outcome [5] | outcome [6] | outcome [7] | outcome [8] | outcome [9] | outcome [10] | outcome [11] | outcome [12] | outcome [13] | outcome [14] | outcome [16] | outcome [17]
active: potentiation [4] 21% | potentiation [15] 26.4%

OC(CNCCc1ccc(C(F)(F)F)cc1)COc1ccc2ccccc2c1 (stereo not given)
inactive: outcome [1] | outcome [2] | outcome [3] | outcome [4] | outcome [5] | outcome [6] | outcome [7] | outcome [8] | outcome [9] | outcome [10] | outcome [11] | outcome [12] | outcome [13] | outcome [14] | outcome [15] | outcome [16] | outcome [17]

O=C(CCN1CCN(Cc2ccccc2)CC1)Nc1cccc(Br)c1
active: potentiation [3] 21%
inactive: outcome [1] | outcome [2] | outcome [4] | outcome [5] | outcome [6] | outcome [7] | outcome [8] | outcome [9] | outcome [10] | outcome [11] | outcome [12] | outcome [13] | outcome [14] | outcome [15] | outcome [16] | outcome [17]

CN1CCN(c2ccc(S(=O)(=O)N3CCCCC3)cc2NC(=O)c2ccc(F)cc2F)CC1
inactive: outcome [1] | outcome [2] | outcome [3] | outcome [4] | outcome [5] | outcome [6] | outcome [7] | outcome [8] | outcome [9] | outcome [10] | outcome [11] | outcome [12] | outcome [13] | outcome [14] | outcome [16] | outcome [17]
active: potentiation [15] 14.3%

O=C(Nc1ccc([N+](=O)[O-])cn1)C1CCCCC1
inactive: outcome [1] | outcome [2] | outcome [3] | outcome [4] | outcome [5] | outcome [6] | outcome [7] | outcome [8] | outcome [9] | outcome [10] | outcome [11] | outcome [12] | outcome [13] | outcome [14] | outcome [15] | outcome [16] | outcome [17]

CCOc1ccc(-n2c(C)cc(/C=C3/C(=N)N4C(=NC3=O)SN=C4S(C)(=O)=O)c2C)cc1
inactive: outcome [1] | outcome [2] | outcome [3] | outcome [4] | outcome [5] | outcome [6] | outcome [7] | outcome [8] | outcome [9] | outcome [10] | outcome [11] | outcome [12] | outcome [13] | outcome [14] | outcome [15] | outcome [16] | outcome [17]

CNC(=S)NNC(=O)c1cccn(Cc2cccc(C(F)(F)F)c2)c1=O
inactive: outcome [1] | outcome [2] | outcome [3] | outcome [5] | outcome [6] | outcome [7] | outcome [8] | outcome [9] | outcome [10] | outcome [11] | outcome [12] | outcome [13] | outcome [14] | outcome [15] | outcome [16] | outcome [17]
active: potentiation [4] 14%
